Screening results (PubChem BioAssay)
FLuc counter: firefly luciferase modulation, counter-screen for miR-21 project; AID 588342; 6.9% of 360,000 active; Potency, µM (top dose mostly 57.5 µM), without a hit: at the highest dose activity change, negative = inhibition, most hits filed as inhibitors; P08659; purified FLuc, Km substrates, luminescence inhibition;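 further: plate controls were vehicle for no effect and reference inhibitor for full effect; nearly all actives have a fitted effect of over 55% in size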
Target sequence (P08659 whole entry, looked up): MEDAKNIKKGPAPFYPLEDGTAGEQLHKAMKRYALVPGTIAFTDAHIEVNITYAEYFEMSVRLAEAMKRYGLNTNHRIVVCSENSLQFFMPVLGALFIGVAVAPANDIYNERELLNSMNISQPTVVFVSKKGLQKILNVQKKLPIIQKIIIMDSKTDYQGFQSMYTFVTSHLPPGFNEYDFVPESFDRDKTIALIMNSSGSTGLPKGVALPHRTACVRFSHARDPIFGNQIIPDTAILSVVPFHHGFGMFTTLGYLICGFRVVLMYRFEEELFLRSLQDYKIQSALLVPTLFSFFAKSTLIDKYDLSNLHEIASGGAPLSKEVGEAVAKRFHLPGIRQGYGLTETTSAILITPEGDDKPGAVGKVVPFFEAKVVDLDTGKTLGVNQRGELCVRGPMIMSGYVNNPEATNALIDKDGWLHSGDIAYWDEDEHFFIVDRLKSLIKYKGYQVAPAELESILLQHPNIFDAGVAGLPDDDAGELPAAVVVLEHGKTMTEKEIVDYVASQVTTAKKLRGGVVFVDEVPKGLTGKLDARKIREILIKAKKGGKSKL
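Biochemical qHTS of compounds, final roughly 60 µM downward over six points, against 10 nM purified firefly luciferase using Km concentrations of substrates (10 uM D-luciferin, 10 uM ATP) in Tris acetate pH 7.5 buffer; luminescence output.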
ELG1 DNA repair: ELG1-dependent DNA repair inhibition. HEK293T ELG1-luciferase reporter, luminescence, 16 h; DNA damage induced by 5-fluorouridine. Potency, µM (doses to about 46.1 µM), without a hit: at the highest dose activity change, negative = inhibition, hits mostly inhibitors. 2.3% of 330,000 active; further: on the % scale 0 is the no-effect control and ±100 the full control effect; nearly all actives have a fitted effect of over 55% in size
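In this reporter screen, reduction of luminescence relative to DMSO vehicle indicated activity. Compounds and 5-fluorouridine were added together to 2,000 cells per well, incubated for 16 hr at 37 °C, then developed with ONE-Glo.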
ELG1 genotoxic: inducers of genotoxicity in HEK293T ELG1-luciferase cells. HEK293T ELG1-luciferase reporter, luminescence, 16 h. Potency, µM (series often up to 46 µM), for the others: at the highest dose activity change, positive = activation, actives largely listed as activators. 1.3% of 330,000 active; further: % of control where 0% means no effect; nearly all actives have a fitted effect of over 60% in size
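Genotoxicity was scored as increased ELG1-luciferase reporter signal, measured by ONE-Glo luminescence (30 min, room temperature). Compound or vehicle exposure of the HEK293T reporter cells lasted 16 hr at 37°C.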
SMN2 splice enh: increases expression of the SMN2 splice variant | HEK293 SMN2-luciferase splicing reporter, luminescence, 30-36 h | Potency, µM (doses to about 46.1 µM), for the others: top-dose activity change, positive = activation, actives largely listed as activators | 2.8% of 210,000 active | AID 1458; further: % of control where 0% means no effect; nearly all actives have a fitted effect of over 55% in size
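HEK293 cells carry an SMN2 minigene-luciferase reporter in which exon 7 inclusion puts luciferase in frame. Cells were seeded at 2000 cells/well, attached for 10-12 hours, then exposed to compounds for 30-36 hours at 37C before ONE-Glo luminescence.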
NPC1 prom act: activates the NPC1 promoter; Huh7 NPC1 promoter luciferase reporter, 24 h; Potency, µM (top dose mostly 9.22 µM), inactives show top-dose activation, most hits filed as activators; 2.4% of 320,000 active; further: % of control where 0% means no effect; nearly all actives have a fitted effect of over 60% in size
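Stably transfected Huh7 (NPC1 promoter→luciferase), 1500 cells/well in Opti-MEM + 10% FBS, 2 h settle, then compound 24 h at 37 °C. Luminescence after 10 min with Amplite reagent.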
Rab9 prom act: activators of Rab9 promoter | Huh7 Rab9 promoter-luciferase reporter, luminescence, 24 h | Potency, µM (top dose mostly 9.22 µM), for inactives: at the highest dose activation, negative = inhibition, actives largely listed as activators | 2.8% of 320,000 active; further: % of control where 0% means no effect; nearly all actives have a fitted effect of over 60% in size
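Using Huh7 cells stably transfected with Rab9 promoter–luciferase, compounds were incubated 24 h at 37 °C, 5% CO2; luciferase luminescence was read 10 min after reagent addition.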
* marks the source's active call; other numbers are inactive results; [ ] = another dose, or the depositor's remark. The list is not random: actives were taken first. Their share in the collection is about 9.2%. The call rests on the fitted dose curve; in most records, active means well fitted curve in the direction sought with a large enough effect; inconclusive means small, poorly fitted or top-dose-only effect, or another doubt; inactive means no such curve, though single readings can be large; an effect the other way counts as inactive or inconclusive. Potency means the concentration at half of the fitted maximal effect.

Results for COc1ccc2[nH]c(C)c(-c3csc(N)n3)c2c1 ?
FLuc counter: 2%; ELG1 DNA repair: -1%; ELG1 genotoxic: 0%; NPC1 prom act: 1%; Rab9 prom act: 2%

Results for Cc1cccc(C)c1NC(=O)Cn1cc(C=O)c2ccccc21 ?
FLuc counter: -1%; ELG1 DNA repair: inconclusive; ELG1 genotoxic: -3%; NPC1 prom act: -10%; Rab9 prom act: 0%

Results for NNC(=O)Cn1c(SCc2ccccc2)nc2ccccc21 ?
FLuc counter: inconclusive; ELG1 DNA repair: 0%; ELG1 genotoxic: 6%; SMN2 splice enh: 1%; NPC1 prom act: 0%; Rab9 prom act: 1%

Results for CC(C)c1ccc(C2NC(=O)NC3=C2CCc2ccccc23)cc1 (centres undefined) ?
FLuc counter: 0%; ELG1 DNA repair: -12%; ELG1 genotoxic: -2%; SMN2 splice enh: -33%; NPC1 prom act: -5%; Rab9 prom act: 1%

How did O=C(Nc1cccc(Cl)c1)c1nc[nH]c1C(=O)N1CCN(c2ccccc2)CC1 do in these assays?
FLuc counter: 0%; ELG1 DNA repair: 16%; ELG1 genotoxic: 7%; NPC1 prom act: -2%; Rab9 prom act: -3%

Results for O=C(/C=C/c1ccc(Br)cc1)NC(=O)c1ccccc1O ?
FLuc counter: 0.38µM*; ELG1 DNA repair: inconclusive; ELG1 genotoxic: inconclusive; SMN2 splice enh: 22µM*; NPC1 prom act: 3.5µM*; Rab9 prom act: 1.8µM*

Results for Cc1ccc(C)c(Nc2nc(N)c3ccccc3n2)c1 ?
FLuc counter: 4.8µM*; ELG1 DNA repair: inconclusive; ELG1 genotoxic: inconclusive; SMN2 splice enh: 14µM*; NPC1 prom act: 2.5µM*; Rab9 prom act: 2.5µM*

What do the screens show for `C=CCn1cccc(C(=O)Nc2ccc(N(C)C)cc2)c1=O`?
FLuc counter: 8.5µM*; ELG1 DNA repair: inconclusive; ELG1 genotoxic: inconclusive; NPC1 prom act: 3.5µM*; Rab9 prom act: 4µM*

How did COc1cccc(NC(=O)c2ccc[n+](C)c2)c1 do in these assays?
FLuc counter: 7%; ELG1 DNA repair: -8%; ELG1 genotoxic: -2%; NPC1 prom act: -4%; Rab9 prom act: -6%

Results for C[C@H]1Cc2c(-c3ccccc3)nc3c(c2CO1)CN(C(=O)C1CCCCC1)CC3 ?
SMN2 splice enh: 8%[9.22 µM]

Results for Fc1cccc(-c2nnn3c2nc(Cl)c2ccccc23)c1 ?
FLuc counter: 1.7µM*; ELG1 DNA repair: inconclusive; ELG1 genotoxic: 24%; SMN2 splice enh: 1%; NPC1 prom act: -4%; Rab9 prom act: -1%

How did COc1c2c(cc3c1C(c1c(O)c4ccccc4oc1=O)N(C)CC3)OCO2 (centres undefined) do in these assays?
SMN2 splice enh: -38%

What do the screens show for `O=C(N/N=C/c1cccc(Oc2ccccc2)c1)c1cccc(O)c1`?
FLuc counter: 17µM*; ELG1 DNA repair: 18%; ELG1 genotoxic: 15%; NPC1 prom act: 1%; Rab9 prom act: -3%

Results for COC(=O)c1nn(-c2ccc3c(c2)CCN3C(C)=O)cc1O ?
FLuc counter: 0.54µM*; ELG1 DNA repair: -19%; ELG1 genotoxic: inconclusive; SMN2 splice enh: inconclusive; NPC1 prom act: 0.5µM*; Rab9 prom act: 3.2µM*

How did O=C(CCC(=O)c1ccc(F)cc1)Nc1cccc(S(=O)(=O)Nc2cccc(Cl)c2)c1 do in these assays?
FLuc counter: -3%; ELG1 DNA repair: -27%; ELG1 genotoxic: -6%; SMN2 splice enh: -44%; NPC1 prom act: 1%; Rab9 prom act: 9%

Results for O=C(O)c1ccc(N/N=C/c2cccc(F)c2)cc1 ?
FLuc counter: 2.4µM*; ELG1 DNA repair: inconclusive; ELG1 genotoxic: inconclusive; SMN2 splice enh: 1µM*; NPC1 prom act: 0.5µM*; Rab9 prom act: 0.5µM*

What do the screens show for `CC(=O)Nc1cc(-c2nc3ccccc3o2)ccc1Cl`?
FLuc counter: 17µM*; ELG1 DNA repair: inconclusive; ELG1 genotoxic: inconclusive; NPC1 prom act: 15%; Rab9 prom act: inconclusive

Results for CC(=O)Nc1cccc(NC(=O)COc2ccc3c(c2)OCO3)c1 ?
FLuc counter: 9.5µM*; ELG1 DNA repair: inconclusive; ELG1 genotoxic: 9%; NPC1 prom act: 5%; Rab9 prom act: 28%

What do the screens show for `Nc1c(-c2nc(-c3ccccc3Cl)no2)nnn1-c1ccccc1C(F)(F)F`?
FLuc counter: 0%

Results for CCC(=O)Nc1nnc(-c2ccc(OC)cc2)o1 ?
FLuc counter: 24µM*; ELG1 DNA repair: inconclusive; ELG1 genotoxic: 7%; SMN2 splice enh: 15%; NPC1 prom act: 13%; Rab9 prom act: 1%

Results for Cc1cc(NC(=O)c2ccccc2)ccc1NC(=O)c1ccccc1Cl ?
FLuc counter: inconclusive; ELG1 DNA repair: 1%; ELG1 genotoxic: -4%; NPC1 prom act: 0%; Rab9 prom act: 10%

How did COc1ccc(NC(=O)c2ccc(C)cc2)cc1 do in these assays?
FLuc counter: 2.7µM*; ELG1 DNA repair: inconclusive; ELG1 genotoxic: 2.1µM*; NPC1 prom act: 0.4µM*; Rab9 prom act: 0.45µM*

Results for CCC(=O)N1N=C(c2ccc(C)o2)CC1c1ccc(N(C)C)cc1 (centres undefined) ?
FLuc counter: inconclusive; ELG1 DNA repair: 0%; ELG1 genotoxic: 12%; SMN2 splice enh: 27%; NPC1 prom act: 13%; Rab9 prom act: 20%

How did CCC1C/C(=C\c2cc(OC)c(OC)cc2OC)C(=O)/C(=C/c2cc(OC)c(OC)cc2OC)C1 (centres undefined) do in these assays?
FLuc counter: 2%; ELG1 DNA repair: 6.5µM*; ELG1 genotoxic: -13%; NPC1 prom act: -5%; Rab9 prom act: 1%

What do the screens show for `COc1cc(/C=N\Nc2nc3ccccc3o2)cc(OC)c1OC`?
FLuc counter: inconclusive; ELG1 DNA repair: inconclusive; ELG1 genotoxic: 12%; SMN2 splice enh: 4%; NPC1 prom act: inconclusive; Rab9 prom act: 24%

Results for O=[N+]([O-])c1cccc(-c2nnc(-c3ccccc3F)o2)c1 ?
FLuc counter: 12µM*; ELG1 DNA repair: inconclusive; ELG1 genotoxic: inconclusive; NPC1 prom act: 2.5µM*; Rab9 prom act: 2µM*

What do the screens show for `Cc1nc(Nc2ccc(S(N)(=O)=O)cc2)sc1-c1ccccc1`?
FLuc counter: 21µM*; ELG1 DNA repair: inconclusive; ELG1 genotoxic: 17%; NPC1 prom act: 28%; Rab9 prom act: 17%

How did CSc1nsc(SCC(=O)Nc2ccc(F)cc2F)n1 do in these assays?
ELG1 DNA repair: inconclusive; ELG1 genotoxic: inconclusive; NPC1 prom act: 19%; Rab9 prom act: 18%

Results for S=C(c1ccc(-c2ccc(Cl)c(Cl)c2)o1)N1CCOCC1 ?
FLuc counter: 2.7µM*; ELG1 DNA repair: inconclusive; ELG1 genotoxic: 6.5µM*; SMN2 splice enh: 11µM*; NPC1 prom act: 2.2µM*; Rab9 prom act: 1.8µM*

Results for CCCn1c(N)c(C(=O)CSc2n[nH]c(-c3ccccc3F)n2)c(=O)n(C)c1=O ?
FLuc counter: 3%; ELG1 DNA repair: inconclusive; ELG1 genotoxic: -9%; NPC1 prom act: -4%; Rab9 prom act: 0%
